Reference: PubChem BioAssay (NCATS)
Inconclusive results are not listed. Unmarked numbers belong to inactive results. Calls of active or inactive are those of the source. Calls follow the shape of the dose curve; as a rule, active = well fitted cell-killing curve with a large enough effect; inconclusive = small, poorly fitted or top-dose-only effect; inactive = no such curve, though single readings can be large or run the other way.

test: Quantitative High-Throughput drug screen in 47 multiple myeloma cell lines against the NCATS MIPE library collection: JIM3_ECACC cell viability assay (AID 1918963; also: nearly all actives have a fitted effect of over 35% in size); conditions: JIM3 myeloma viability, CellTiter-Glo ATP, 48 h; series mostly up to 45.8 µM; viability, percent of control: at the top concentration
From the text: PI: Beverly A. Mock Ph.D.
Laboratory of Cancer Biology and Genetics,
Center for Cancer Research, National Cancer Institute,
National Institute of Health, Bethesda, Maryland
Drug resistance and disease progression are common in multiple myeloma (MM) patients, underscoring the need for new therapeutic combinations. […] We hypothesized that effective combinations would reduce MYC expression and enhance p16 activity. […] These preclinical data identify potentially useful drug combinations for evaluation in drug-resistant MM and reveal potential mechanisms of combined drug sensitivity.
Described herein is the primary MIPE qHTS used to cherrypick compounds. Validated compounds were then further tested for potential synergistic activiy.
[1] Peat TJ, Gaikwad SM, Dubois W, Gyabaah-Kessie N, Zhang S, Gorjifard S, Phyo Z, Andres M, Hughitt VK, Simpson RM, Miller MA, Girvin AT, Taylor A, Williams D, D'Antonio N, Zhang Y, Rajagopalan A, Flietner E, Wilson K, Zhang X, Shinn P, Klumpp-Thomas C, McKnight C, Itkin Z, Chen L, Kazandijian D, Zhang J, Michalowski AM, Simmons JK, Keats J, Thomas CJ, Mock BA. Drug combinations identified by high-throughput screening promote cell cycle transition and upregulate Smad pathways in myeloma. Cancer Lett. 2023 Aug 1;568:216284. doi: 10.1016/j.canlet.2023.216284. Epub 2023 Jun 24. PMID: 37356470; PMCID: PMC10408729.
SEQUENCE No. (e.g., 1, 2, 3, etc.); […] (e.g., Cells, Incubation, Reagent, etc.); VALUE and DESCRIPTION.
1; Cells; 5 uL; white, solid bottom 1536-well Greiner assay plate.
2; Compounds; 23 nL; Kalypsis pin tool (Wako USA) equipped with a 1536-well pin head to transfer to the assay plates.
3; Incubation; 48 hours; 37C incubation.
4; Reagent;5uL; CellTiter Glo (Promega).
5; Detector; 425V; Luminescence; Viewlux PerkinElmer.
NOTES (numbers refer to Sequence numbers above)
1. The cell-based screening methods employed in this study were like those previously published. Briefly, the corresponding myeloma cell lines were screened in 1,536-well plates with 500 cells, 5-uL per well for inhibition of cell viability (assessed by measuring ATP levels with CellTiterGlo).
2. NCATS MIPE 4.0 library of approved and investigational drugs were added using the Kalypsis pin tool. Wells treated with DMSO only for 100% viability and media only wells for 0% viability were used as controls.
3. The assay plates were covered and incubated for 48 hours in a 37C, 5% CO2 incubator with controlled humidity.
4. After 48 hours, CellTilter-GloTM luminescent substrate mix (Promega) reagent was added to the assay plate and plates we incubated for 5 min at room temperature.
5. Signal was measured as median relative luminescence units on a ViewLux (PerkinElmer) multiplate reader.
[1] Heske CM, Davis MI, Baumgart JT, Wilson K, Gormally MV, Chen L, Zhang X, Ceribelli M, Duveau DY, Guha R, Ferrer M, Arnaldez FI, Ji J, Tran HL, Zhang Y, Mendoza A, Helman LJ, Thomas CJ. Matrix Screen Identifies Synergistic Combination of PARP Inhibitors and Nicotinamide Phosphoribosyltransferase (NAMPT) Inhibitors in Ewing Sarcoma. Clin Cancer Res. 2017 Dec 1;23(23):7301-7311. doi: 10.1158/1078-0432.CCR-17-1121. Epub 2017 Sep 12. PMID: 28899971; PMCID: PMC6636827.
Potency is read from the fitted curve at half-maximal effect.

Structure (SMILES) | viability, percent of control | Potency
CC(=O)OCC1=C(C(=O)O)N2C(=O)[C@@H](N)[C@@H]2SC1 | 132% | 
COc1cccc2c1[C@]13CCN(CC4CC4)[C@H](C2)[C@]1(OC)CCC(=O)C3 | 104% | 
C=C[C@@H]1CN2CCC1C[C@H]2[C@H](O)c1ccnc2ccccc12 (stereo not given in full) |  | 14.8 µM (active)
O=C1C=CC[C@@H]2[C@H]3CCCN4CCC[C@@H](CN12)[C@@H]34 | 104% | 
O=C(Nc1ccncc1)C(=O)c1cn(Cc2ccc(Cl)cc2)c2ccccc12 |  | 0.0148 µM (active)
CCOP(=O)(OCC)C(C)NC(=O)N(CCCl)N=O (stereo not given) | 107% | 
Cc1c(C(=O)Nc2cccc(C(F)(F)F)c2)cc(-c2ccccc2)n1CCCN1CCOCC1 |  | 20.9 µM (active)
COc1ccc2c(c1)[C@]13CCCCC1C(C2)N(C)CC3 (stereo not given in full) | 100% | 
O=c1[nH]c2ccc(Cl)cc2c(N[C@@H]2CN3CCC2CC3)c1-c1nc2ccccc2[nH]1 |  | 0.0743 µM (active)
COc1cc([C@@H]2c3cc4c(cc3[C@@H](O)C3COC(=O)C32)OCO4)cc(OC)c1O (stereo not given in full) |  | 0.0332 µM (active)
Cc1c(C(=O)c2cccc3ccccc23)c2cccc3c2n1[C@H](CN1CCOCC1)CO3 |  | 23.5 µM (active)
CCc1c(C(=O)C(N)=O)c2c(OCC(=O)O)cccc2n1Cc1ccccc1 | 123% | 
CN[C@@H]1Cc2cccc3[nH]c(=O)n(c23)C1 | 121% | 
COCC1(CO)C(=O)C2CCN1CC2 (stereo not given) |  | 18.7 µM (active)
NC1CC1c1ccccc1 (stereo not given) | 119% | 
CC(C)(C)[C@]1(O)C[C@@H]2OC(=O)C[C@@]23C(=O)O[C@@H]2OC(=O)[C@H](O)C213 (stereo not given in full) | 119% | 
CC(C)N[C@@H]1CCn2c(=O)[nH]c3cccc(c32)[C@@H]1O |  | 9.35 µM (active)
O=[N+]([O-])c1ncc[nH]1 | 96.8% | 
O=C(Oc1ccc([N+](=O)[O-])cc1)N1CCN(Cc2cccc(Oc3ccccc3)c2)CC1 | 86.2% | 
O=C(N[C@H]1CN2CCC1CC2)c1ccc(Cl)cc1 | 110% | 

Structure (SMILES) | viability, percent of control | Potency
Oc1ccc2c3c1O[C@H]1c4[nH]c5c(c4C[C@@]4(O)[C@@H](C2)N(CC2CC2)CC[C@]314)C[C@@]1(O)[C@H]2Cc3ccc(O)c4c3[C@@]1(CCN2CC1CC1)[C@H]5O4 | 110% | 
C[C@@H]1[C@H](O)[C@@H](C)C=CC=CCCC=CC=CC=CC=C[C@H](O[C@H]2O[C@@H](C)[C@H](O)[C@@H](N)[C@@H]2O)CC2O[C@](O)(C[C@@H](O)[C@H](O)CC[C@@H](O)C[C@@H](O)C[C@@H](O)CC(=O)O[C@H]1C)C[C@H](O)[C@H]2C(=O)O | 129% | 
CCN(CC)C(=O)c1ccc(C2=CC3(CCNCC3)Oc3cccc(O)c32)cc1 | 135% | 
CN(C)NC(=O)CCC(=O)O | 110% | 
COC1=CC(C)=C[C@@H](C)[C@@H](O)[C@@H](C)CC(C)=CC=C[C@H](OC)[C@H]([C@@H](C)[C@@H](O)[C@H](C)[C@@]2(O)C[C@@H](O)[C@H](C)[C@@H](C(C)C)O2)OC1=O |  | 0.0053 µM (active)
N#C[C@H](O[C@@H]1O[C@H](CO[C@@H]2O[C@H](CO)[C@H](O)[C@H](O)[C@H]2O)[C@H](O)[C@H](O)[C@H]1O)c1ccccc1 |  | 20.9 µM (active)
COc1cc2cc(c1Cl)N(C)C(=O)C[C@H](OC(=O)C(C)C)[C@]1(C)O[C@H]1[C@H](C)[C@@H]1C[C@@](O)(NC(=O)O1)[C@H](OC)C=CC=C(C)C2 | 18.7% | 
Cc1[nH]nc2ccc(-c3cncc(OC[C@@H](N)Cc4c[nH]c5ccccc45)c3)cc12 |  | 1.48 µM (active)
Cc1nc(-c2ccc(-c3ccc(C(=O)N4CCc5cc6c(cc54)C4(CCN(C)CC4)CO6)cc3)c(C)c2)no1 | 82.3% | 
CC(=O)O[C@@]12CO[C@H]1C[C@H](O)[C@@]1(C)C(=O)[C@H](O)C3=C(C)[C@@H](O)C[C@@](O)([C@@H](OC(=O)c4ccccc4)[C@@H]21)C3(C)C |  | 1.05 µM (active)
C[C@]12CCC(=O)C(O)=C1CC[C@@H]1[C@H]3CCC(=O)[C@@]3(C)CC[C@@H]12 | 97.9% | 
C[C@@]12OC(=O)[C@]1([C@@H](O)[C@@H]1C=CCCC1)NC(=O)[C@H]2CCCl |  | 0.0235 µM (active)
C1=C2CCCN[C@H]2[C@@H]2C[C@H]1[C@@H]1CCCCN1C2 | 108% | 
O=C(O)CNC(=O)c1c(O)c2ccccc2n(Cc2ccccc2)c1=O | 121% | 
C[C@]12COC(=O)C[C@@H]1CC[C@@H]1[C@H]2CC[C@@]2(C)[C@H]1CC[C@]2(C)O | 123% | 
CCNC(=O)C[C@@H]1N=C(c2ccc(Cl)cc2)c2cc(OC)ccc2-n2c(C)nnc21 |  | 6.62 µM (active)
C[C@H]1CCCC=CC2C[C@H](O)C[C@@H]2[C@H](O)C=CC(=O)O1 (stereo not given in full) | 8.09% | 
O=C1CCC[C@@H]2[C@H]3CCCN4CCC[C@@H](CN12)[C@@H]34 | 98.7% | 
CCOC(=O)c1c(C(C#N)=CN)c2ccc(Cl)c(Cl)c2n1C | 94.8% | 
COC1=C[C@@H]2[C@@H]3Cc4ccc(OC)c(O)c4[C@]2(CCN3C)CC1=O |  | 9.35 µM (active)
